# Results taken from publication PMC7862700, “An all-to-all approach to the identification of sequence-specific readers for epigenetic DNA modifications on cytosine”.
# Tests used:
# Assay in all cases: DAPPL (digital affinity profiling via proximity ligation, sequencing); 10 mM Tris-HCl pH 7.5, 50 mM NaCl, 1 mM DTT, 4% glycerol, room temperature, 30 min; GST-TFs on glutathione beads, 16-mer random dsDNA library, 0.1% formaldehyde crosslink after washing; high values mean tight binding
# Settings in all cases: protein: recombinant; tags: N-terminal GST; dsDNA, one strand shown
# FLI1 = target: T1, FLI1 (Homo sapiens, UniProt Q01543 1-452)
# T1 sequence: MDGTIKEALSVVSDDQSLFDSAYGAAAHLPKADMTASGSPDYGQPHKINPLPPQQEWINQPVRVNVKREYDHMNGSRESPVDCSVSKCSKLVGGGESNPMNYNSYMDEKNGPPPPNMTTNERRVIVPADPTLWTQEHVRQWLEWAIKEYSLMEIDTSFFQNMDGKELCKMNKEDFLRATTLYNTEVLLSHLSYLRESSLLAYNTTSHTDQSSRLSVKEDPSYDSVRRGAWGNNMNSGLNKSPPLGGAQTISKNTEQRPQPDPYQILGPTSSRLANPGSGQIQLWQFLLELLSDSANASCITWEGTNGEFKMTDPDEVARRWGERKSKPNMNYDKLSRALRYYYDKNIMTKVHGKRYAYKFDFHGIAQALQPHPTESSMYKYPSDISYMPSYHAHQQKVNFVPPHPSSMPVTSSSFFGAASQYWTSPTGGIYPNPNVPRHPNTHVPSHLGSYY
# Procedure, shortened: (§1)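 Each value of binding signal is a hexamer's read frequency for a factor divided by the same hexamer's frequency in the tag-only sample. Barcoded, bead-captured GST fusions of human transcription factors made in yeast were pooled with that sample and incubated with 200 nmole of a random double-stranded 16-mer DNA library in Tris/NaCl/DTT/glycerol buffer at room temperature for 30 min. Washing, 0.1% formaldehyde crosslinking, proximity ligation, PCR and Illumina NextSeq500 sequencing followed.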
# ELK1 = target: T2, ELK1 (Homo sapiens, UniProt P19419 1-428)
# T2 sequence: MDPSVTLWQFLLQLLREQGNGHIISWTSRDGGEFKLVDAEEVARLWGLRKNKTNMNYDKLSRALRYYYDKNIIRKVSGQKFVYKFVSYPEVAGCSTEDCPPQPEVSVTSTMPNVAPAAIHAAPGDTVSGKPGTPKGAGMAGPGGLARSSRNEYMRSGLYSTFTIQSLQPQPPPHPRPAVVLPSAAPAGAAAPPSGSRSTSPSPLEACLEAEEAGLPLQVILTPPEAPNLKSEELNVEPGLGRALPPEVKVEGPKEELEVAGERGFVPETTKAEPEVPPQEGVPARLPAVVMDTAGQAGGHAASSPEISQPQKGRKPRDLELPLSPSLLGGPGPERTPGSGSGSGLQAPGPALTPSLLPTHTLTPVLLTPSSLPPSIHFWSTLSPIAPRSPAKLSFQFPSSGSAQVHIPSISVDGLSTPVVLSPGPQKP
# Procedure, shortened: as §1
# GABPA = target: T3, GABPA (Homo sapiens, UniProt Q06546 1-454)
# T3 sequence: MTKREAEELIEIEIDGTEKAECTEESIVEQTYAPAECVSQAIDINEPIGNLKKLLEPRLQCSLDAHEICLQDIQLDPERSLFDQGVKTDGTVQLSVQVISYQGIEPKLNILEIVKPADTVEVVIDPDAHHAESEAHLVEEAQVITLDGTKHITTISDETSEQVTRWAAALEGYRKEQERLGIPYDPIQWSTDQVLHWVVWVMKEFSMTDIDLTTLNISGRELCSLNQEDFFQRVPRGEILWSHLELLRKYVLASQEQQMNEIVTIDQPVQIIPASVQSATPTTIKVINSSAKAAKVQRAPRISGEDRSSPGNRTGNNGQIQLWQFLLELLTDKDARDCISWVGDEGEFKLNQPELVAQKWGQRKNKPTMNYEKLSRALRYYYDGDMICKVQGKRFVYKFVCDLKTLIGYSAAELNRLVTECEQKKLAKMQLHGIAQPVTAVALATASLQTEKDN
# Procedure, shortened: as §1
# ERG = target: T4, ERG (Homo sapiens, UniProt P11308 1-479)
# T4 sequence: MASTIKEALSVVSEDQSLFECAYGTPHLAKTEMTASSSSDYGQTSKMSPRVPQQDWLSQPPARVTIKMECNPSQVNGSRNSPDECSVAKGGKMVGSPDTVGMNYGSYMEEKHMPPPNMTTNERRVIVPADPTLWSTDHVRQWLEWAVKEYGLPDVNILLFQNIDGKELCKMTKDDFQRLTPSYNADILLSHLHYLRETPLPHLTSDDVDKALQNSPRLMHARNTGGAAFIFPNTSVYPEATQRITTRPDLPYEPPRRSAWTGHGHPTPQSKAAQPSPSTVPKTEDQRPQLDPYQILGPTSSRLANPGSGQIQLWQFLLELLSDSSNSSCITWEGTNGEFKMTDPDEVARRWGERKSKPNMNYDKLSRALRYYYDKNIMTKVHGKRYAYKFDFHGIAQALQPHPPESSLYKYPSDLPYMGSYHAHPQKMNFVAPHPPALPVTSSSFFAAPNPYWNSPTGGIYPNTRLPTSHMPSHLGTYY
# Procedure, shortened: as §1
# ELF1 = ELF1 (Homo sapiens, UniProt P32519 1-619)
# ELF1, sequence (P32519 whole entry): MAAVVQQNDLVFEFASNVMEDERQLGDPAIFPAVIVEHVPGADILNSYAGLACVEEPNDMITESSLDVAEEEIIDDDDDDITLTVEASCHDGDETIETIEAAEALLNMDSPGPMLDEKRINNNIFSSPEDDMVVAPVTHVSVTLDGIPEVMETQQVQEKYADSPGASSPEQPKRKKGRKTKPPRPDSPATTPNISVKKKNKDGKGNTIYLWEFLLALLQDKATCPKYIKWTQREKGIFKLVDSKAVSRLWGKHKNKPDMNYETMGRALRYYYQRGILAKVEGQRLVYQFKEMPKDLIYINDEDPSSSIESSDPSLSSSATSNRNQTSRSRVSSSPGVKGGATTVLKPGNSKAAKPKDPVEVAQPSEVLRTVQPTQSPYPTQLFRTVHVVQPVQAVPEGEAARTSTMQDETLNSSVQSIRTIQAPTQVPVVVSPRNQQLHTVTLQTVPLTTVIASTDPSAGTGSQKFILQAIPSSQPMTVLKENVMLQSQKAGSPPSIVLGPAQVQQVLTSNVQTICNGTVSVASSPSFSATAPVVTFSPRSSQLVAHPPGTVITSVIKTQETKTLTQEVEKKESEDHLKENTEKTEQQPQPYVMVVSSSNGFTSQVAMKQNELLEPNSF
# Procedure, shortened: as §1
# EHF = target: T5, EHF (Homo sapiens, UniProt Q9NZC4 1-300)
# T5 sequence: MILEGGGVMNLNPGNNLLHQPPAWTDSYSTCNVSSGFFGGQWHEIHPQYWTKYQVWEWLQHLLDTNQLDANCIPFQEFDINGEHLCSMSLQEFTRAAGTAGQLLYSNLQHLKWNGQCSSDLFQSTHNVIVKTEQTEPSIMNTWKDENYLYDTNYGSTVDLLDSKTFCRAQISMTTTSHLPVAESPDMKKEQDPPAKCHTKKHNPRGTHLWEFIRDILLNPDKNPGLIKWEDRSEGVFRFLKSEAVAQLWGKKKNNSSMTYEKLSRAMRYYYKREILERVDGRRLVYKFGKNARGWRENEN
# Procedure, shortened: as §1
# SPI1 = SPI1 (Homo sapiens, UniProt P17947 1-270)
# Procedure, shortened: as §1
# SPIB = SPIB (Homo sapiens, UniProt Q01892 1-262)
# SPIB, sequence (Q01892 whole entry): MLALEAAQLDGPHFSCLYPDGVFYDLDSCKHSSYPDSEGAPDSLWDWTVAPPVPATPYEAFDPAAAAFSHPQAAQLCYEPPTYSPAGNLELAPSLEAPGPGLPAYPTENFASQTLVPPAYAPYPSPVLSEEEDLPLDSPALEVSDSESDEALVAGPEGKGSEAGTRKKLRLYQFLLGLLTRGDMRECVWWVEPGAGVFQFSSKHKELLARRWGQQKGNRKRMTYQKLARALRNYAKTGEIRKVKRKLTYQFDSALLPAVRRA
# Procedure, shortened: as §1
# ELK3 = target: T6, ELK3 (Homo sapiens, UniProt P41970 1-407)
# T6 sequence: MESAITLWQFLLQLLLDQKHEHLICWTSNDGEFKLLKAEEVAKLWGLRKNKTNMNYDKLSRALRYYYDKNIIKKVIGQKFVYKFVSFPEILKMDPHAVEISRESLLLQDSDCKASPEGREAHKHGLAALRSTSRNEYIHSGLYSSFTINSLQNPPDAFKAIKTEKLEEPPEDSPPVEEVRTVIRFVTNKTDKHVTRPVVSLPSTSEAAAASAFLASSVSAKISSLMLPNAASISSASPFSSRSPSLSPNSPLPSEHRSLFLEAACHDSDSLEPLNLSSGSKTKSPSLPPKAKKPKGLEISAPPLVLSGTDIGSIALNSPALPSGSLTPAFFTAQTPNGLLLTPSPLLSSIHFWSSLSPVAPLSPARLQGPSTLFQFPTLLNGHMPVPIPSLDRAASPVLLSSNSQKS
# Procedure, shortened: as §1
sequence,measurement,setting,value
TCGCTT,binding signal,FLI1,"1.22 fold enrichment (6-mer frequency, TF over GST control)"
same,binding signal,ELK1,"1.3 fold enrichment (6-mer frequency, TF over GST control)"
same,binding signal,GABPA,"1.23 fold enrichment (6-mer frequency, TF over GST control)"
same,binding signal,ERG,"1.18 fold enrichment (6-mer frequency, TF over GST control)"
same,binding signal,ELF1,"1.19 fold enrichment (6-mer frequency, TF over GST control)"
same,binding signal,EHF,"1.2 fold enrichment (6-mer frequency, TF over GST control)"
same,binding signal,SPI1,"1.08 fold enrichment (6-mer frequency, TF over GST control)"
same,binding signal,SPIB,"1.38 fold enrichment (6-mer frequency, TF over GST control)"
same,binding signal,ELK3,"1.18 fold enrichment (6-mer frequency, TF over GST control)"
ATTTGC,binding signal,FLI1,"1.3 fold enrichment (6-mer frequency, TF over GST control)"
same,binding signal,ELK1,"1.36 fold enrichment (6-mer frequency, TF over GST control)"
same,binding signal,GABPA,"1.34 fold enrichment (6-mer frequency, TF over GST control)"
same,binding signal,ERG,"1.32 fold enrichment (6-mer frequency, TF over GST control)"
same,binding signal,ELF1,"1.34 fold enrichment (6-mer frequency, TF over GST control)"
same,binding signal,EHF,"1.17 fold enrichment (6-mer frequency, TF over GST control)"
same,binding signal,SPI1,"1.41 fold enrichment (6-mer frequency, TF over GST control)"
same,binding signal,SPIB,"1.32 fold enrichment (6-mer frequency, TF over GST control)"
same,binding signal,ELK3,"1.2 fold enrichment (6-mer frequency, TF over GST control)"
ATGCCT,binding signal,FLI1,"1.38 fold enrichment (6-mer frequency, TF over GST control)"
same,binding signal,ELK1,"1.4 fold enrichment (6-mer frequency, TF over GST control)"
same,binding signal,GABPA,"1.52 fold enrichment (6-mer frequency, TF over GST control)"
same,binding signal,ERG,"1.48 fold enrichment (6-mer frequency, TF over GST control)"
same,binding signal,ELF1,"1.35 fold enrichment (6-mer frequency, TF over GST control)"
same,binding signal,EHF,"1.42 fold enrichment (6-mer frequency, TF over GST control)"
same,binding signal,SPI1,"1.32 fold enrichment (6-mer frequency, TF over GST control)"
same,binding signal,SPIB,"1.45 fold enrichment (6-mer frequency, TF over GST control)"
same,binding signal,ELK3,"1.22 fold enrichment (6-mer frequency, TF over GST control)"
TACCAT,binding signal,FLI1,"1.22 fold enrichment (6-mer frequency, TF over GST control)"
same,binding signal,ELK1,"1.09 fold enrichment (6-mer frequency, TF over GST control)"
same,binding signal,GABPA,"1.19 fold enrichment (6-mer frequency, TF over GST control)"
same,binding signal,ERG,"1.17 fold enrichment (6-mer frequency, TF over GST control)"
same,binding signal,ELF1,"1.23 fold enrichment (6-mer frequency, TF over GST control)"
same,binding signal,EHF,"1.11 fold enrichment (6-mer frequency, TF over GST control)"
same,binding signal,SPI1,"1.15 fold enrichment (6-mer frequency, TF over GST control)"
same,binding signal,SPIB,"1.21 fold enrichment (6-mer frequency, TF over GST control)"
same,binding signal,ELK3,"1.21 fold enrichment (6-mer frequency, TF over GST control)"
